The panel holds about 83,000 compounds, 20% with a hit somewhere; the sample as a whole holds those more often.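 Plates (96-well) were seeded with cells, treated with compound at one concentration, and incubated for 48 hours before percent growth was determined.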 Activity calls are given as the source filed them.

This assay deals with UO-31 renal. Briefly: NCI-60 one-dose screen, 48 h (100 = growth as untreated, 0 = no growth, -100 = all killed). The conditions noted are these: 10 µM unless noted. The procedure: Growth inhibition of the UO-31 human tumor cell line is measured as a screen for anti-cancer activity. Cells are grown in 96 well plates and exposed to the test compound for 48 hours. Compounds are tested at a single concentration, which is 10^-5 M for most compounds. The reported endpoint is percent growth (GI% or GIPRCNT), where numbers from 0 - 100% represent growth inhibition, and numbers from -100% - 0 represent cell death. For example, a value of 40 represents 60% growth inhibition. A value of 0 means no net growth occurred over the course of the experiment. A value of -40 indicates 40% of cells at the beginning of the experiment died by the end of the experiment. A value of -100 means all cells are dead at the end of the experiment.
NCI-60 Human Tumor Cell Lines Screen was performed using the standard one-dose NCI protocol, which is described in more detail at https://dtp.cancer.gov/discovery_development/nci-60/default.htm.
Compounds with GIPRCNT values below 10 were considered active. Activity score was based on GIPRCNT using the following formula: […]
Score is 0 for GIPRCNT values of 100 or above, 50 for GIPRCNT values of 0, and 100 for GIPRCNT values of -100.
Consider `CN(Cc1cnc2nc(N)nc(N)c2n1)c1ccc(C(=O)NC(CCC(=O)O)C(=O)O)cc1Br` (stereo not given), for which the growth is 38.8% (inactive).
On to `CCN1C(=O)N(CC)C2Nn3c(s/c(=C\c4ccccc4Br)c3=O)=NC21` (stereo not given), for which the growth is 55% (inactive).
In the case of `C=C(C)[C@@H]1CC[C@]2(C(N)=O)CC[C@]3(C)[C@H](CC[C@@H]4[C@@]5(C)CC[C@H](OCCC#N)C(C)(C)[C@@H]5CC[C@]43C)[C@@H]12` it was 75.8% (inactive); in that of `COc1cc(-c2nc3cc(Cl)c(Cl)cc3[nH]2)ccc1OCC(=O)N=Nc1c(O)[nH]c2ccc(Cl)cc12`, 89% (inactive); in that of `C/C(Cc1ccc(Cl)cc1)=C(\c1ccc(OCCCN(C)C)cc1)c1ccc(OC(=O)Cc2ccccc2)cc1`, 96% (inactive).
For the compound `[2H]C([2H])([2H])Oc1ccc(F)cc1/C=C/C(=O)/C=C(O)/C=C/c1cc(F)ccc1OC([2H])([2H])[2H]`, the growth was 91.5% (inactive).
In the case of `CN(C)S(=O)(=O)Oc1ccc(-c2sc3cc(OS(=O)(=O)N(C)C)ccc3c2C(=O)c2ccc(OCCN3CCCCC3)cc2)cc1` it was 43.6% (inactive).
In the case of `CNC(=O)c1cc(Oc2cccc3nc(NC(=O)Nc4cc(C(F)(F)F)ccc4Cl)ccc23)ccn1` it was 105% (inactive).
For `CCN1C(=O)N(CC)C2C1NN=c1s/c(=C3\C(=O)N(CCC(C)C)c4ccccc43)c(=O)n12` (stereo not given) the value was 29.5% (inactive); for `Cc1n[nH]c2ccc(Br)cc2c1=O`, 75.8% (inactive).
Turning to `O=[N+]([O-])c1cc(NS(=O)(=O)c2ccccc2)ccc1NS(=O)(=O)c1ccccc1`, the growth was 95.8% (inactive).
In the case of `C=C(CNCCc1ccc(O)cc1)[C@@H]1CC[C@]2(CO)CC[C@]3(C)[C@H](CC[C@@H]4[C@@]5(C)CCC(=O)C(C)(C)[C@@H]5CC[C@]43C)[C@@H]12` it was 27.1% (inactive); in that of `O=C(/C=C(O)/C=C/c1cccc2[nH]ccc12)/C=C/c1cccc2[nH]ccc12`, 52% (inactive).
In the case of `COc1ccc(C(=O)/C=C/c2ccc(N3CCCCC3)cc2)cc1OC` it was 73.4% (inactive); in that of `COc1ccc(/C=C2\COc3ccc(O)cc3C2=O)cc1`, 72.7% (inactive); in that of `O=C(O)c1cn(C2CC2)c2cc(N3CCN(C(=O)Nc4nc(-c5ccc(Br)cc5)cs4)CC3)c(F)cc2c1=O`, 14% (inactive).
In the case of `O=C(Nc1ccc(Cl)cc1)Oc1c(Cl)c(Cl)c(Cl)c(Cl)c1Cl` it was 78.5% (inactive); in that of `Cc1cccc(N2CCC(=O)NC2=S)c1`, 88.2% (inactive); in that of `COc1ccc(C(=O)Cn2c(C(=O)c3ccc(Cl)cc3)nc3ccccc32)cc1`, 54.7% (inactive).
As to `C=C1C(=O)O[C@H]2[C@H]1CC/C(COC(=O)c1ccc(C(=O)O)s1)=C\CC[C@@]1(C)O[C@@H]21`, the growth is 29% (inactive).
Turning to `O=C(O)[C@@H](Cc1ccc2ccccc2c1)NC(=O)n1c2ccccc2c2ccccc21`, the growth was 38.9% (inactive).
For `COc1cc(C(=O)c2c(-c3ccccc3)oc3c(OC)cccc23)cc(OC)c1OC` the value was 28.2% (inactive); for `O=C(Oc1ccc(CCl)cc1)c1ccccc1`, -92.6% (active); for `C=C(C)[C@@H]1CC[C@]2(C)[C@H](CC=C3[C@@H]4CC(C)(C)CC[C@]4(CO)CC[C@]32C)[C@@]1(C)CCCN`, 47.7% (inactive).
Turning to `NC(=O)c1cnc(Nc2cccc(N)c2)nc1NCCCNC(=O)C1CCC1`, the growth is 27.8% (inactive).
In the case of `O=S(=O)(NCCNc1nccc(-c2c(-c3cccc(O)c3)nc3occn23)n1)c1ccc(Br)cc1` it was 30.8% (inactive).
In the case of `C/C(=N\O)c1ccc(NC(=O)CSc2nnc(-c3cc(-c4ccc(S(C)(=O)=O)cc4)nc4ccccc34)n2-c2ccccc2)cc1` it was 65.2% (inactive); in that of `Oc1c(CN2CCC(N3CCCCC3)CC2)cc(Cc2cc(CN3CCC(N4CCCCC4)CC3)c(O)c3ncccc23)c2cccnc12`, 12.4% (inactive); in that of `CCN1C(=O)N(CC)C2C1N=C(SCc1ccc(Cl)cc1)N2/N=C/C=C/c1ccccc1OC` (stereo not given), 54.3% (inactive).
For `Nc1ncnc2c1N=C(c1ccc3c(c1)OCO3)CC(c1cccc(Nc3ccnc4cc(C(F)(F)F)ccc34)c1)N2` (stereo not given) the value was 76.9% (inactive).
`O=C1/C=C/[C@@H](O)[C@@H]2C[C@@H](O)C[C@H]2/C=C/CCC[C@@H](O)CCO1`: the growth was 108% (inactive).
For `CC1(C)CC[C@]2(CO)CC[C@]3(C)[C@H](CC[C@@H]4[C@@]5(C)CCCNC(C)(C)[C@@H]5CC[C@]43C)[C@H]2[C@H]1O` the value was 72.6% (inactive); for `OCCNCCNC(Cc1ccc(Cl)cc1)c1ccccc1` (stereo not given), 64.5% (inactive); for `N#C/C(=C\c1ccc([N+](=O)[O-])cc1)n1nnc2cc(F)c(F)cc21`, -77.8% (active).
Consider `O=C(N=Nc1c(O)[nH]c2ccccc12)Nc1ccc(F)cc1`, for which the growth is 72.8% (inactive).
In the case of `COc1ccc(-c2nc(/C=C3\C(=O)N(C)c4ccccc43)c3ccccn23)cc1` it was 69.3% (inactive).
Take `Clc1c(Cl)[n+](Cc2ccc3ccccc3c2)cn1Cc1ccc2ccccc2c1`: the growth is 70.7% (inactive).
In the case of `CNCc1cccc2c1OCCOCCOCCNS(=O)(=O)c1ccc(cc1)-c1cnc(N)c(n1)C(=O)N2` it was 77.6% (inactive).
For `CCCCCCCCCCCCCCCCCC1=NC(C)(C)CN1CC(C)O` (stereo not given) the value was 68.8% (inactive); for `COc1ccc(N2CCN(C(=O)c3sc4nc(C)c(Br)c(C)c4c3N)CC2)cc1`, 59.4% (inactive).

Source of the values: PubChem BioAssay (NCI).
